Screening results: PubChem BioAssay, The Scripps Research Institute Molecular Screening Center
Hits are enriched below; roughly 4.1% of the tested compounds scored in any of these assays.
hcDAF-12 act = H. contortus DAF-12 nuclear receptor activators, primary screen, cell-based, luminescence, HEK293, lit1-tk-luc reporter. HEK293 hcDAF-12 lit1-tk-luc reporter; 0% DMSO, 100% Δ7-dafachronic acid. activation, % at 6.8 µM. 1.4% of 370,000 active;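 active means activation above the mean of all tested compounds plus 3 SD, cut at about 5.5% in these data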
DAX1 inh-1 = DAX1 (NR0B1) inhibitors, primary screen, cell-based, HEK293, Gal4-DAX1, luciferase luminescence; AID 504766, 2011; HEK293 Gal4-DAX1 luciferase reporter; Nuclear receptor subfamily 0 group B member 1 (Homo sapiens), P51843; inhibition, % at 6.75 µM; 0.99% of 340,000 active;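 active means inhibition above the mean over all tested compounds plus 3 SD, cut at about 4.2% in these data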;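 further: inhibition shows as a rise in luminescence from relieved DAX1 repression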
Target sequence (P51843 207-470 limits assumed): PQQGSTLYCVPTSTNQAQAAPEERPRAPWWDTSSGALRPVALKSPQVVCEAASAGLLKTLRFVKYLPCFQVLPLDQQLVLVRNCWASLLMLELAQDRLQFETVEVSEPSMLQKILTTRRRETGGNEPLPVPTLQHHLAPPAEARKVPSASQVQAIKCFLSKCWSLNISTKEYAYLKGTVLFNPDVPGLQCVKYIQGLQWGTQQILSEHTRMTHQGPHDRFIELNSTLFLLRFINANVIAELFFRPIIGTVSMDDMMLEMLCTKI
DAX1 inh-2 = DAX1 (NR0B1) inhibitors on StAR promoter, primary screen, cell-based, luminescence, SF-1 (NR5A1), full-length DAX-1. HEK293T StAR-luciferase reporter, SF-1/DAX-1 repression relief. inhibition, % at 6.8 µM. 1.1% of 370,000 active;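 active means inhibition above the mean over all tested compounds plus 3 SD, cut at about 3.6% in these data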;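 further: higher inhibition means more luminescence from relief of DAX-1 repression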
ssDAF-12 act = S. stercoralis DAF-12 nuclear receptor activators, primary screen, cell-based, luminescence, HEK293, GRIP1 co-expression, lit1-tk-luc. Nuclear hormone receptor DAF-12 (Strongyloides stercoralis). HEK293 ssDAF-12/GRIP1 lit1-tk-luc reporter; % of 3 µM dafachronic acid response. activation, % at 6.8 µM. 1% of 370,000 active;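 active means activation above the mean over all tested compounds plus 3 SD, cut at about 0.9% in these data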
hgDAF12 agonist = H. glycines DAF-12 receptor agonists, primary screen, cell-based, luminescence, HEK293, GAL4 fusion, UAS-luciferase; HEK293 GAL4-hgDAF12 UAS-luciferase reporter, agonist luminescence; normalized to butyrate control; 1.8% of 370,000 active; activation, % at 6.8 µM;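 active means activation above a cutoff set at the mean of all screened compounds plus 3 SD, cut at about 10% in these data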
Each line names hits and unclear results; the compound was inactive in the other large screens.

O=C1CCC2(CCCC2)c2ccccc21	none
NC(=O)C1CCN(c2nc(-c3ccc4c(c3)CCO4)cs2)CC1	none (no result: DAX1 inh-1, DAX1 inh-2)
O=C(COc1ccccc1[N+](=O)[O-])Nc1ccc2c(c1)CCC2	DAX1 inh-2 4.5
CC(OC(=O)/C(C#N)=C/c1ccco1)C(=O)N(C)c1ccccc1 (centres undefined)	ssDAF-12 act 2.5
c1nc(NCC2CCCC2)c2cc(-c3ccc4c(c3)OCO4)ccc2n1	none (no result: DAX1 inh-1, DAX1 inh-2)
O=C1C(Cl)=C(N2CCOCC2)C(=O)N1CCc1ccccc1	hgDAF12 agonist 10.7
COCCc1nc2ccc(C(=O)N3CCCCC3COC)cc2o1 (centres undefined)	none
O=C(NNS(=O)(=O)c1ccc(Cl)cc1Cl)c1cc2ncc(C(F)(F)F)cc2s1	hcDAF-12 act 6.0
Cc1ccccc1-c1nc2cc(NC(=O)C3CC3)ccc2o1	hgDAF12 agonist 11
COc1ccc(S[C@]2(C(=O)NCCc3ccccc3)CC(=O)N[C@@H]2c2ccc(OC)cc2)cc1	none (no result: DAX1 inh-1)
O=C1C(=O)N(CCN2CCOCC2)C(c2ccccc2)/C1=C(\O)c1ccc2c(c1)OCCO2 (centres undefined)	DAX1 inh-2 4.0
O=C1CCc2cc(S(=O)(=O)N3CCC(C(=O)NCCC4=CCCCC4)CC3)ccc2N1	DAX1 inh-1 6.2
C[C@H]1[C@@H](OC(=O)Nc2cccc(Cl)c2)CC[C@@]23CCCN2C(=O)CCC[C@@H]13	none (no result: DAX1 inh-1, DAX1 inh-2)
Cc1ccc(S(=O)(=O)N2CCN(c3cnn(C)c(=O)c3Cl)CC2)cc1	none
Cc1ccc(NC(=S)N2CCC(O)CC2)c(C)c1	none
COc1cc(NS(=O)(=O)c2cc3[nH]c(=O)c(=O)[nH]c3cc2C)cc(OC)c1OC	DAX1 inh-1 4.8
CC1=CC(c2ccccc2)n2nnnc2N1 (centres undefined)	DAX1 inh-1 10.6
CN1C(=O)c2ccc(C(=O)NC3CCCCC3)cc2C1=O	ssDAF-12 act 1.0
CCN(C[C@H]1N[C@@](CC)(C(=O)OC)[C@H]2C(=O)N(C)C(=O)[C@@H]12)S(=O)(=O)c1ccc(F)cc1	none
COC(=O)c1ccc(CSc2nnnn2C)o1	none
CCOC(=O)C1CCN(C(=O)c2cc(COc3ccc(OC)c4ccccc34)on2)CC1	hcDAF-12 act 6.3, hgDAF12 agonist 12.5
CC1CCCN(C(C(=O)Nc2ccc3c(c2)OCCO3)c2ccccc2)C1 (centres undefined)	none
CS(=O)(=O)N1CCC[C@]2(CC[C@@H](CCC#N)O2)C1	none (no result: DAX1 inh-1)
O=C(/C=C/c1ccc2c(c1)OCO2)c1ccc[nH]1	hgDAF12 agonist 10.8
CCN1C(=O)N(C(C)=O)[C@@H]2C[C@H](C(=O)N3CCCC3)[C@H](C)[C@H](c3ccccc3)C[C@@H]21	none (no result: DAX1 inh-1)
O=C(CN1C(=O)C2CCCCC2C1=O)Nc1ccccc1N1CCCC1 (centres undefined)	DAX1 inh-2 4.1
CCCOc1ccc(N2C(=O)CC(N(CCc3ccc(OC)c(OC)c3)C(=S)Nc3ccccc3)C2=O)cc1 (centres undefined)	none (no result: hcDAF-12 act, DAX1 inh-2, ssDAF-12 act, hgDAF12 agonist)
Cc1nc(NCc2ccco2)c2c(C)c(C)sc2n1	none
CCOc1ccc(-c2nc(CSCC(=O)NC3CCC3)c(C)o2)cc1	none (no result: DAX1 inh-1, DAX1 inh-2)
Cc1cc(C)nc(Nc2n[nH]c(-c3ccc(N)cc3)n2)n1	hgDAF12 agonist 11
CC(=O)c1ccc(Nc2cnn(C34CC5CC(CC(CC(=O)O)(C5)C3)C4)c(=O)c2Cl)cc1	DAX1 inh-1 5.4
O=C(Nc1c(F)cc(F)cc1Br)c1cc(S(=O)(=O)N2CCN(c3ccccn3)CC2)ccc1F	DAX1 inh-1 4.7
COc1ccc(C=O)cc1-c1cc(C(C)=O)c2n(c1=O)CCC2	ssDAF-12 act 1.3 (no result: DAX1 inh-1)
CN1CCN(c2ccc(NC(=O)CSc3ccccc3)cc2F)CC1	DAX1 inh-1 5.3, hgDAF12 agonist 10.6
CCN(CC)CC(O)CN1C(=O)NC(C)(C)C1=O (centres undefined)	DAX1 inh-1 4.3
C/C(=N\NC(=O)c1cc(C(C)C)[nH]n1)c1ccncc1	none
O=[N+]([O-])c1cccn2cc(-c3ccc(Br)cc3)nc12	none
COC1=CC(=O)OC(c2ccccc2C(F)(F)F)C1 (centres undefined)	none (no result: DAX1 inh-1)
